Laboratory results as given in PubChem BioAssay (NCATS).
Inconclusive results are not listed. Where a call stands in place of a potency, no number is given. The source made the active and inactive calls. Calls come from the whole dose curve; as a rule, active = well fitted inhibition curve with a large enough effect; inconclusive = small, poorly fitted or top-dose-only effect; inactive = flat fitted curve, though single readings scatter.

Tested on: CP247
Experiment: qHTS profiling for inhibitors of Plasmodium falciparum proliferation (AID 504749); note: nearly all actives have a fitted effect of over 60% in size
Settings: P. falciparum in erythrocytes, SYBR Green DNA, 72 h; series mostly up to 28.7 µM
How it was run: (§1)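 Each compound contacts P. falciparum-infected red blood cells for 72 h at 37 C; lysis buffer (Tris, EDTA, saponin, Triton X, SYBR Green I) is added and fluorescence measured next morning; values normalized to controls.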
Potency is the fitted concentration of half-maximal effect.

Row | Structure (SMILES) | Potency
1 | CC(=O)N1CCN(c2ccc(OC[C@@H]3CO[C@@](Cn4ccnc4)(c4ccc(Cl)cc4Cl)O3)cc2)CC1 | inactive
2 | OC[C@H](S)CS | inactive
3 | N[C@H](COP(=O)(O)O)C(=O)O | inactive
4 | C[N+]1(C)[C@@H]2CC(OC(=O)[C@@H](CO)c3ccccc3)C[C@@H]1[C@H]1O[C@H]12 (stereo partly drawn) | inactive
5 | C(=C/c1ccccc1)/CN1CCN(C(c2ccccc2)c2ccccc2)CC1 | inactive
6 | COc1cc2nc(N(C)CCCNC(=O)[C@@H]3CCCO3)nc(N)c2cc1OC | inactive

Tested on: CP250
Experiment: as above
Settings: P. falciparum in erythrocytes, SYBR Green DNA, 72 h; series mostly up to 28.7 µM
How it was run: as §1

Row | Structure (SMILES) | Potency
7 | CC(=O)N1CCN(c2ccc(OC[C@@H]3CO[C@@](Cn4ccnc4)(c4ccc(Cl)cc4Cl)O3)cc2)CC1 | inactive
8 | OC[C@H](S)CS | inactive
9 | N[C@H](COP(=O)(O)O)C(=O)O | inactive
10 | C[N+]1(C)[C@@H]2CC(OC(=O)[C@@H](CO)c3ccccc3)C[C@@H]1[C@H]1O[C@H]12 (stereo partly drawn) | inactive
11 | C(=C/c1ccccc1)/CN1CCN(C(c2ccccc2)c2ccccc2)CC1 | inactive
12 | COc1cc2nc(N(C)CCCNC(=O)[C@@H]3CCCO3)nc(N)c2cc1OC | inactive

Tested on: CP252
Experiment: as above
Settings: P. falciparum in erythrocytes, SYBR Green DNA, 72 h; series mostly up to 28.7 µM
How it was run: as §1

Row | Structure (SMILES) | Potency
13 | CC(=O)N1CCN(c2ccc(OC[C@@H]3CO[C@@](Cn4ccnc4)(c4ccc(Cl)cc4Cl)O3)cc2)CC1 | inactive
14 | OC[C@H](S)CS | inactive
15 | N[C@H](COP(=O)(O)O)C(=O)O | inactive
16 | C[N+]1(C)[C@@H]2CC(OC(=O)[C@@H](CO)c3ccccc3)C[C@@H]1[C@H]1O[C@H]12 (stereo partly drawn) | inactive
17 | C(=C/c1ccccc1)/CN1CCN(C(c2ccccc2)c2ccccc2)CC1 | inactive
18 | COc1cc2nc(N(C)CCCNC(=O)[C@@H]3CCCO3)nc(N)c2cc1OC | inactive

Tested on: CP256
Experiment: as above
Settings: P. falciparum in erythrocytes, SYBR Green DNA, 72 h; series mostly up to 28.7 µM
How it was run: as §1

Row | Structure (SMILES) | Potency
19 | CC(=O)N1CCN(c2ccc(OC[C@@H]3CO[C@@](Cn4ccnc4)(c4ccc(Cl)cc4Cl)O3)cc2)CC1 | inactive
20 | OC[C@H](S)CS | inactive
21 | N[C@H](COP(=O)(O)O)C(=O)O | inactive
22 | C[N+]1(C)[C@@H]2CC(OC(=O)[C@@H](CO)c3ccccc3)C[C@@H]1[C@H]1O[C@H]12 (stereo partly drawn) | inactive
23 | C(=C/c1ccccc1)/CN1CCN(C(c2ccccc2)c2ccccc2)CC1 | inactive
24 | COc1cc2nc(N(C)CCCNC(=O)[C@@H]3CCCO3)nc(N)c2cc1OC | inactive

Tested on: CP260
Experiment: as above
Settings: P. falciparum in erythrocytes, SYBR Green DNA, 72 h; series mostly up to 28.7 µM
How it was run: as §1

Row | Structure (SMILES) | Potency
25 | CC(=O)N1CCN(c2ccc(OC[C@@H]3CO[C@@](Cn4ccnc4)(c4ccc(Cl)cc4Cl)O3)cc2)CC1 | inactive
26 | OC[C@H](S)CS | 891 nM (active)
27 | N[C@H](COP(=O)(O)O)C(=O)O | inactive
28 | C[N+]1(C)[C@@H]2CC(OC(=O)[C@@H](CO)c3ccccc3)C[C@@H]1[C@H]1O[C@H]12 (stereo partly drawn) | inactive
29 | COc1cc2nc(N(C)CCCNC(=O)[C@@H]3CCCO3)nc(N)c2cc1OC | inactive

Tested on: CP262
Experiment: as above
Settings: P. falciparum in erythrocytes, SYBR Green DNA, 72 h; series mostly up to 28.7 µM
How it was run: as §1

Row | Structure (SMILES) | Potency
30 | CC(=O)N1CCN(c2ccc(OC[C@@H]3CO[C@@](Cn4ccnc4)(c4ccc(Cl)cc4Cl)O3)cc2)CC1 | inactive
31 | N[C@H](COP(=O)(O)O)C(=O)O | inactive
32 | C[N+]1(C)[C@@H]2CC(OC(=O)[C@@H](CO)c3ccccc3)C[C@@H]1[C@H]1O[C@H]12 (stereo partly drawn) | inactive
33 | C(=C/c1ccccc1)/CN1CCN(C(c2ccccc2)c2ccccc2)CC1 | inactive
34 | COc1cc2nc(N(C)CCCNC(=O)[C@@H]3CCCO3)nc(N)c2cc1OC | inactive

Tested on: CP265
Experiment: as above
Settings: P. falciparum in erythrocytes, SYBR Green DNA, 72 h; series mostly up to 28.7 µM
How it was run: as §1

Row | Structure (SMILES) | Potency
35 | CC(=O)N1CCN(c2ccc(OC[C@@H]3CO[C@@](Cn4ccnc4)(c4ccc(Cl)cc4Cl)O3)cc2)CC1 | inactive
36 | OC[C@H](S)CS | inactive
37 | N[C@H](COP(=O)(O)O)C(=O)O | inactive
38 | C[N+]1(C)[C@@H]2CC(OC(=O)[C@@H](CO)c3ccccc3)C[C@@H]1[C@H]1O[C@H]12 (stereo partly drawn) | inactive
39 | C(=C/c1ccccc1)/CN1CCN(C(c2ccccc2)c2ccccc2)CC1 | inactive
40 | COc1cc2nc(N(C)CCCNC(=O)[C@@H]3CCCO3)nc(N)c2cc1OC | inactive

Tested on: CP266
Experiment: as above
Settings: P. falciparum in erythrocytes, SYBR Green DNA, 72 h; series mostly up to 28.7 µM
How it was run: as §1

Row | Structure (SMILES) | Potency
41 | OC[C@H](S)CS | inactive
42 | N[C@H](COP(=O)(O)O)C(=O)O | inactive
43 | C[N+]1(C)[C@@H]2CC(OC(=O)[C@@H](CO)c3ccccc3)C[C@@H]1[C@H]1O[C@H]12 (stereo partly drawn) | inactive
44 | C(=C/c1ccccc1)/CN1CCN(C(c2ccccc2)c2ccccc2)CC1 | inactive

Tested on: CP268
Experiment: as above
Settings: P. falciparum in erythrocytes, SYBR Green DNA, 72 h; series mostly up to 28.7 µM
How it was run: as §1

Row | Structure (SMILES) | Potency
45 | N[C@H](COP(=O)(O)O)C(=O)O | inactive
46 | C[N+]1(C)[C@@H]2CC(OC(=O)[C@@H](CO)c3ccccc3)C[C@@H]1[C@H]1O[C@H]12 (stereo partly drawn) | inactive
47 | C(=C/c1ccccc1)/CN1CCN(C(c2ccccc2)c2ccccc2)CC1 | inactive
48 | COc1cc2nc(N(C)CCCNC(=O)[C@@H]3CCCO3)nc(N)c2cc1OC | inactive

Tested on: CP269
Experiment: as above
Settings: P. falciparum in erythrocytes, SYBR Green DNA, 72 h; series mostly up to 28.7 µM
How it was run: as §1

Row | Structure (SMILES) | Potency
49 | CC(=O)N1CCN(c2ccc(OC[C@@H]3CO[C@@](Cn4ccnc4)(c4ccc(Cl)cc4Cl)O3)cc2)CC1 | inactive
50 | N[C@H](COP(=O)(O)O)C(=O)O | inactive
51 | C[N+]1(C)[C@@H]2CC(OC(=O)[C@@H](CO)c3ccccc3)C[C@@H]1[C@H]1O[C@H]12 (stereo partly drawn) | inactive
52 | C(=C/c1ccccc1)/CN1CCN(C(c2ccccc2)c2ccccc2)CC1 | inactive
53 | COc1cc2nc(N(C)CCCNC(=O)[C@@H]3CCCO3)nc(N)c2cc1OC | inactive
